Source: PubChem BioAssay (NCI)
Compounds without any hit were thinned out: in the full panel of roughly 83,000, 20% have a hit.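 Cells were grown in 96-well plates and exposed to the test compound at a single concentration for 48 hours; results are reported as percent growth, with values below 10 considered active.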 Calls of active or inactive are those of the source.

Legend:
Assay in all cases: NCI-60 one-dose screen, 48 h (100 = growth as untreated, 0 = no growth, -100 = all killed)
HCT-15 colon = details: 10 µM
HT29 colon = details: 10 µM
SNB-75 CNS = details: 10 µM
U251 CNS = details: 10 µM
PC-3 prostate = details: 10 µM
SK-MEL-5 melanoma = details: 10 µM
UACC-62 melanoma = details: 10 µM unless noted
LOX IMVI melanoma = details: 10 µM
SK-MEL-28 melanoma = details: 10 µM
SNB-19 CNS = details: 10 µM

Measured: growth

COc1ccc2c(c1)CCc1c-2n[nH]c1-c1[nH]nc2c1CCc1cc(OC)ccc1-2
inactive: HCT-15 colon 35.6% | HT29 colon 52.3% | SNB-75 CNS 29.3% | U251 CNS 54.2% | PC-3 prostate 50.4% | SK-MEL-5 melanoma 37.2% | UACC-62 melanoma 25.8% | LOX IMVI melanoma 43.8% | SK-MEL-28 melanoma 58.7%

CCCCCCCCO
inactive: HCT-15 colon 98.3% | HT29 colon 111% | SNB-75 CNS 90.1% | SNB-19 CNS 103% | PC-3 prostate 94.3% | UACC-62 melanoma 108% | LOX IMVI melanoma 105% | SK-MEL-28 melanoma 112%

c1ccc(/C(=N\N=C(/c2ccccc2)c2cccs2)c2cccs2)cc1
inactive: HCT-15 colon 92.4% | HT29 colon 95.4% | SNB-75 CNS 89% | U251 CNS 103% | PC-3 prostate 99.8% | SK-MEL-5 melanoma 101% | LOX IMVI melanoma 88.4% | SK-MEL-28 melanoma 108%

CC(=O)Nc1c(C)cc(C)cc1C
inactive: HCT-15 colon 102% | HT29 colon 119% | SNB-75 CNS 89.2% | U251 CNS 99.3% | PC-3 prostate 103% | SK-MEL-5 melanoma 100% | UACC-62 melanoma 107% | LOX IMVI melanoma 96.9% | SK-MEL-28 melanoma 112%

Cc1ccc(N)cc1[N+](=O)[O-]
inactive: HCT-15 colon 106% | HT29 colon 123% | SNB-19 CNS 113% | U251 CNS 98.8% | PC-3 prostate 95.8% | SK-MEL-5 melanoma 111% | UACC-62 melanoma 105%

CC(C)=CC(=O)OC(=O)C=C(C)C
inactive: HCT-15 colon 102% | HT29 colon 111% | SNB-19 CNS 104% | U251 CNS 102% | PC-3 prostate 98.4% | SK-MEL-5 melanoma 98.8% | UACC-62 melanoma 98.2% | LOX IMVI melanoma 109% | SK-MEL-28 melanoma 102%

CC(=O)CC(=O)N(C)C
inactive: HCT-15 colon 95.1% | HT29 colon 97.8% | SNB-75 CNS 80.1% | U251 CNS 100% | PC-3 prostate 92.8% | SK-MEL-5 melanoma 93.7% | UACC-62 melanoma 88.8% | LOX IMVI melanoma 94.1% | SK-MEL-28 melanoma 105%

O=[N+]([O-])c1cccc(C(F)(F)F)c1
inactive: HCT-15 colon 93.8% | HT29 colon 98.7% | SNB-19 CNS 103% | U251 CNS 104% | PC-3 prostate 94.6% | SK-MEL-5 melanoma 107% | UACC-62 melanoma 101% | LOX IMVI melanoma 99.7%

CC1(O)OC(COc2ccc(Cl)cc2)COC1O (stereo not drawn)
inactive: HCT-15 colon 103% | HT29 colon 116% | SNB-75 CNS 112% | U251 CNS 100% | PC-3 prostate 107% | SK-MEL-5 melanoma 101% | UACC-62 melanoma 89.8% | SK-MEL-28 melanoma 107%

Cc1ccncc1C(N)=O
inactive: HCT-15 colon 96.6% | HT29 colon 105% | SNB-75 CNS 80.9% | U251 CNS 98.3% | SK-MEL-5 melanoma 100% | UACC-62 melanoma 95.8% | LOX IMVI melanoma 93.2% | SK-MEL-28 melanoma 114%

O=C(O)c1ccccc1NCc1ccco1
inactive: HCT-15 colon 108% | HT29 colon 98.7% | SNB-19 CNS 108% | U251 CNS 103% | PC-3 prostate 111% | SK-MEL-5 melanoma 100% | UACC-62 melanoma 101% | LOX IMVI melanoma 93.5% | SK-MEL-28 melanoma 111%

CCOC(=O)/C(=C/c1ccc(OC)cc1)N(CC)CC
inactive: HCT-15 colon 112% | HT29 colon 109% | SNB-19 CNS 103% | U251 CNS 99.1% | PC-3 prostate 95.4% | SK-MEL-5 melanoma 99.7% | UACC-62 melanoma 102% | LOX IMVI melanoma 97.7% | SK-MEL-28 melanoma 112%

O=C(Cc1nc2ccc([N+](=O)[O-])cc2nc1CC(=O)c1cccnc1)c1cccnc1
active: SNB-75 CNS 4%
inactive: HCT-15 colon 58.3% | HT29 colon 95.8% | PC-3 prostate 96.7% | SK-MEL-5 melanoma 74.5% | UACC-62 melanoma 69.4% | LOX IMVI melanoma 49.4% | SK-MEL-28 melanoma 80.6%

CCCCC(CC)COC(C)=O (stereo not drawn)
inactive: HCT-15 colon 109% | HT29 colon 111% | SNB-19 CNS 106% | U251 CNS 99.6% | PC-3 prostate 97% | SK-MEL-5 melanoma 105% | UACC-62 melanoma 103% | LOX IMVI melanoma 97.4% | SK-MEL-28 melanoma 108%

CC(=O)Cc1cc(-c2cc(CC(C)=O)[nH]n2)n[nH]1
inactive: HCT-15 colon 99.4% | HT29 colon 102% | SNB-75 CNS 87.1% | U251 CNS 97.7% | PC-3 prostate 96.7% | SK-MEL-5 melanoma 99.6% | UACC-62 melanoma 90.3% | LOX IMVI melanoma 96.3% | SK-MEL-28 melanoma 107%

COc1ccccc1C1OC2=Nc3cc(C)c(C)cc3NC2C1=O (stereo not drawn)
inactive: HCT-15 colon 80.8% | HT29 colon 93.1% | U251 CNS 53% | PC-3 prostate 82.5% | SK-MEL-5 melanoma 78.3% | UACC-62 melanoma 76.2% | LOX IMVI melanoma 72.3% | SK-MEL-28 melanoma 106%
active: SNB-75 CNS -13.2%

COc1ccc(Oc2c(I)cc(CC(NC(C)=O)C(=O)O)cc2I)cc1 (stereo not drawn)
inactive: HCT-15 colon 96.6% | HT29 colon 85.2% | SNB-75 CNS 87.1% | U251 CNS 86.5% | PC-3 prostate 69.5% | SK-MEL-5 melanoma 60.7% | LOX IMVI melanoma 70% | SK-MEL-28 melanoma 103%

NCCC(=O)c1ccc(Cl)cc1
inactive: HCT-15 colon 107% | HT29 colon 106% | SNB-75 CNS 96.1% | U251 CNS 105% | PC-3 prostate 97.2% | SK-MEL-5 melanoma 99.5% | UACC-62 melanoma 112% | LOX IMVI melanoma 106% | SK-MEL-28 melanoma 109%

Nc1ccccc1SC(CC(=O)c1ccccc1)c1c(Cl)cccc1Cl (stereo not drawn)
inactive: HCT-15 colon 44.5% | HT29 colon 42.5% | SNB-75 CNS 70.6% | U251 CNS 27% | SK-MEL-5 melanoma 81.4% | UACC-62 melanoma 73.9% | LOX IMVI melanoma 22.7% | SK-MEL-28 melanoma 90.8%

O=C1C[C@H](c2ccccc2)[C@H](c2ccccc2)C1
inactive: HCT-15 colon 102% | HT29 colon 105% | SNB-19 CNS 96.1% | U251 CNS 103% | PC-3 prostate 79.4% | SK-MEL-5 melanoma 104% | UACC-62 melanoma 90.2% | LOX IMVI melanoma 102% | SK-MEL-28 melanoma 109%

c1c(-c2cc(C3CC3)[nH]n2)n[nH]c1C1CC1
inactive: HCT-15 colon 103% | HT29 colon 98.7% | SNB-75 CNS 112% | U251 CNS 95.2% | PC-3 prostate 98.1% | SK-MEL-5 melanoma 82.1% | LOX IMVI melanoma 77.8% | SK-MEL-28 melanoma 100%

CC(C)=C(NC(=O)c1ccccc1)C(=O)O
inactive: HCT-15 colon 104% | HT29 colon 99.6% | SNB-75 CNS 108% | U251 CNS 114% | PC-3 prostate 87.8% | SK-MEL-5 melanoma 99% | LOX IMVI melanoma 101% | SK-MEL-28 melanoma 108%

O=C(O)/C=C/C(=O)NCc1ccccc1
inactive: HCT-15 colon 97.3% | HT29 colon 105% | SNB-19 CNS 115% | U251 CNS 118% | PC-3 prostate 101% | SK-MEL-5 melanoma 101% | UACC-62 melanoma 118% | LOX IMVI melanoma 97% | SK-MEL-28 melanoma 105%

CCCCC(=O)c1ccc(OC)cc1
inactive: HCT-15 colon 91.3% | HT29 colon 107% | SNB-19 CNS 104% | U251 CNS 97.9% | PC-3 prostate 110% | SK-MEL-5 melanoma 96.5% | UACC-62 melanoma 111% | LOX IMVI melanoma 102% | SK-MEL-28 melanoma 111%

S=C1CCCCCN1
inactive: HCT-15 colon 100% | HT29 colon 108% | SNB-19 CNS 99.1% | U251 CNS 111% | PC-3 prostate 105% | SK-MEL-5 melanoma 107% | UACC-62 melanoma 100% | LOX IMVI melanoma 101% | SK-MEL-28 melanoma 105%

OC1OC(COC(c2ccccc2)(c2ccccc2)c2ccccc2)C(O)C(O)C1O (stereo not drawn)
inactive: HCT-15 colon 98.6% | HT29 colon 110% | SNB-75 CNS 72% | U251 CNS 91% | SK-MEL-5 melanoma 100% | UACC-62 melanoma 85.5% | SK-MEL-28 melanoma 91.4%

CCS(=O)(=O)CCCl
inactive: HCT-15 colon 91.8% | HT29 colon 110% | SNB-75 CNS 123% | PC-3 prostate 99.5% | SK-MEL-5 melanoma 94.3% | UACC-62 melanoma 85.1% | LOX IMVI melanoma 81.7% | SK-MEL-28 melanoma 106%
